These results are taken from PubChem BioAssay (NCATS).

Records with an inconclusive call do not appear. Unmarked numbers belong to inactive results. Active and inactive are the calls of the source. Calls follow the shape of the dose curve; as a rule, active = well fitted inhibition curve with a large enough effect; inconclusive = small, poorly fitted or top-dose-only effect; inactive = flat fitted curve, though single readings scatter.

The target of this assay is Tyrosyl-DNA phosphodiesterase 1 (Homo sapiens) (UniProt Q9NUW8). In words: Confirmation Assay for Inhibitors of Tyrosyl-DNA Phosphodiesterase (TDP1) (AID 489007). Also: nearly all actives have a fitted effect of over 40% in size. As to conditions: recombinant human TDP1 enzymatic activity, dose-response. In outline:
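Loss of AlphaScreen signal reports Tdp1 cleavage of a dual-labelled DNA substrate. Conditions: 1 nM E. coli-derived enzyme, 15 nM substrate, 15 min compound preincubation, 5 min reaction, 10 min bead incubation, all at room temperature.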
Potency is read from the fitted curve at half-maximal effect.

Chain of Tyrosyl-DNA phosphodiesterase 1 (Homo sapiens) (Q9NUW8 whole entry, looked up): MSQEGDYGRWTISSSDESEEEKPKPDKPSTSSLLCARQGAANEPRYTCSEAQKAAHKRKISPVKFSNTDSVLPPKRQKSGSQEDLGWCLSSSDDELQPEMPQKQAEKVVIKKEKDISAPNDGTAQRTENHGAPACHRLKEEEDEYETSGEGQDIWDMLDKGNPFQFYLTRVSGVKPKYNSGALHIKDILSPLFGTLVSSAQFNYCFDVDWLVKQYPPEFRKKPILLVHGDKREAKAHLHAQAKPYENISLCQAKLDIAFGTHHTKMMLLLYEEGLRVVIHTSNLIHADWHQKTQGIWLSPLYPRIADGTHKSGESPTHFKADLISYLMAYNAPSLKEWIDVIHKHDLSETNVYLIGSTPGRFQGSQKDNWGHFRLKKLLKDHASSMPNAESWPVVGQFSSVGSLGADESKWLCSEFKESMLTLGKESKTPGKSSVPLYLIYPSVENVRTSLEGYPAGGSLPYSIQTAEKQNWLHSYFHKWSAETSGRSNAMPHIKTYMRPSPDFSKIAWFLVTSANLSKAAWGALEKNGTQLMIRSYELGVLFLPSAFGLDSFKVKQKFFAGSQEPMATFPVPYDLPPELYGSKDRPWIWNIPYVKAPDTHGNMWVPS

For `CC1=N/C(=C/c2ccco2)C(=O)O1`, the Potency is 3.55 µM (active).

As to `Cc1c(C(=O)O)sc2nc3n(c(=O)c12)CCC3`, the Potency was 6.31 µM (active).

For `O=C1CCCC(O)=C1N=Nc1ccc(C(=O)O)cc1`, the Potency was 1.41 µM (active).

For `Cc1ccc(S(=O)(=O)N2CCCN(c3nc4cc(C)ccc4cc3C#N)CC2)cc1`, the Potency was 39.8 µM (active).

Consider `Cc1ccc(NC(=O)c2noc3c2CCC3)cc1C`, for which the Potency was 12.6 µM (active).

Regarding `CCOc1ccc(N=Cc2c(C)[nH]n(-c3nc4ccccc4[nH]3)c2=O)cc1`, the Potency is 31.6 µM (active).

Regarding `O=C(O)c1ccc(-c2ccc(/C=C3\NC(=O)N(Cc4ccc(Cl)cc4)C3=O)o2)cc1Cl`, the Potency was 3.55 µM (active).

Take `Cc1ccnc(NS(=O)(=O)c2ccc(NC(=O)C3C4C=CC(C4)C3C(=O)O)cc2)n1` (stereo not given): the Potency was 35.5 µM (active).

`Cc1ccc(CNC(=O)CCS(=O)(=O)c2ccc(Br)cc2)cc1`: the Potency was 12.6 µM (active).

With `Cc1nc(S/C(=C\c2ccc(-c3ccc(C(=O)O)c(Cl)c3)o2)C(=O)O)n[nH]1`, the Potency was 3.55 µM (active).

In the case of `COc1ccc(CCNC(=O)c2ccc3nc(-c4ccco4)c(-c4ccco4)nc3c2)cc1OC`, the Potency was 10 µM (active).

On to `Cc1nc(S/C(=C/c2ccc(OCc3ccc(C(=O)O)cc3)cc2)C(=O)O)n[nH]1`, for which the Potency was 35.5 µM (active).

Consider `CS(=O)(=O)C1=NSC2=NC(=O)/C(=C\c3cccn3-c3ccc(Cl)cc3)C(=N)N21`, for which the Potency is 5.01 µM (active).

For the compound `Cc1ccc2cc(C)c3nnc(SCC(=O)NCc4ccco4)n3c2c1`, the Potency was 35.5 µM (active).

Take `CCN(c1ccccc1)S(=O)(=O)c1cc(C(=O)O)ccc1C`: the Potency is 12.6 µM (active).

Regarding `O=C(O)/C=C/c1ccc([N+](=O)[O-])o1`, the Potency was 50.1 µM (active).

Turning to `CC(=C/C(=O)O)/C=C/c1ccc(Cl)o1`, the Potency was 39.8 µM (active).

With `O=C1CC(=O)N(Cc2ccco2)C(=S)N1`, the Potency is 15.8 µM (active).

`Cc1ccccc1NC(=O)CN1C(=O)S/C(=C\c2cccn2-c2cccc(C(=O)O)c2)C1=O`: the Potency is 14.1 µM (active).

On to `Cc1nn(-c2ccccc2)c(C)c1S(=O)(=O)O`, for which the Potency is 25.1 µM (active).

As to `Clc1ccc(N2N=C(c3cccs3)CC2c2ccco2)cc1` (stereo not given), the Potency is 11.2 µM (active).

Turning to `O=C(O)c1ccc2ncsc2c1`, the Potency is 39.8 µM (active).

As to `CCCCC[C@H](O)/C=C/[C@@H]1[C@@H](C/C=C\CCCC(=O)OC)[C@@H](O)C[C@H]1O`, the Potency was 25.1 µM (active).

Regarding `COc1ccc(CCN2C(=O)C3C4CC(C5C(C(N)=O)=NOC45)C3C2=O)cc1OC` (stereo not given), the Potency is 112 µM (active).

With `Cc1nnc(NC(=O)CCSCCC(=O)Nc2nnc(C)s2)s1`, the Potency was 15.8 µM (active).

Consider `CCc1oc(C(=O)O)cc1COC`, for which the Potency was 31.6 µM (active).

As for `S=c1[nH]nc(-c2cccnc2)n1/N=C/c1ccc(Br)s1`, the Potency was 63.1 µM (active).

In the case of `CCCCC(=O)Nc1ccc(C(=O)NNC(=O)CCc2ccccc2)cc1`, the Potency was 100 µM (active).

As for `CC1=CCC(C(=O)O)C(C(=O)Nc2ccc(-c3nc4ccc(C)cc4s3)cc2)C1` (stereo not given), the Potency was 31.6 µM (active).

Regarding `O=C(NC1CC1)c1cc(-c2ccco2)nc2ccccc12`, the Potency is 3.55 µM (active).

On to `O=C(NN1C(=O)C2CC=C(Cl)CC2C1=O)c1ccncc1` (stereo not given), for which the Potency was 31.6 µM (active).

Regarding `CC(=O)c1ccc(S(=O)(=O)N2Cc3ccccc3CC2C(=O)O)cc1` (stereo not given), the Potency is 15.8 µM (active).

As for `O=S(=O)(O)c1ccc2c(c1)-c1nc-2nc2[nH]c(nc3nc(nc4[nH]c(n1)c1ccc(S(=O)(=O)O)cc41)-c1ccc(S(=O)(=O)O)cc1-3)c1ccc(S(=O)(=O)O)cc21`, the Potency is 0.0282 µM (active).

Take `O=C(O)c1cc(-c2ccc(/C=N/N3C(=O)C4C5C=CC(C6CC56)C4C3=O)o2)ccc1Cl` (stereo not given): the Potency was 31.6 µM (active).

As to `COc1ccc(-c2nc3c(c(SCC(=O)Nc4ccc(C(=O)O)cc4)n2)Cc2ccccc2O3)cc1`, the Potency was 1.62 µM (active).

On to `O=C(N/N=C/c1cccc(Br)c1)c1ccc(Br)cc1`, for which the Potency was 50.1 µM (active).

As to `CC(=O)c1ccc(NC(=O)c2noc3c2CCC3)cc1`, the Potency is 50.1 µM (active).

`O=C(O)c1ccc(-c2ccc(/C=C3\NC(=O)N(Cc4ccc(Cl)cc4)C3=O)o2)cc1`: the Potency was 14.1 µM (active).

Regarding `Cc1ccc(CNC(=O)c2ccc(-n3cccc3)cc2)cc1`, the Potency was 12.6 µM (active).

Regarding `Cc1ccc(CN2C(=O)N/C(=C/c3ccc(-c4ccc(C(=O)O)cc4)o3)C2=O)cc1`, the Potency was 12.6 µM (active).

Regarding `O=c1c2nc(Br)n([C@@H]3O[C@@H]4CO[P@@](O)(=S)O[C@H]4[C@H]3O)c2nc2[nH]c(-c3ccccc3)cn12`, the Potency is 12.6 µM (active).

Consider `Nc1cc([N+](=O)[O-])ccc1N1C(=O)CCCC1=O`, for which the Potency was 15.8 µM (active).

`Nc1nonc1-c1nc2ccccc2n1CC(=O)N/N=C/c1ccc(-c2cccc(C(=O)O)c2)o1`: the Potency is 14.1 µM (active).

Consider `C=CCc1cccc2cc(C(=O)Nc3ccc(S(=O)(=O)Nc4nnc(CC)s4)cc3)c(=O)oc12`, for which the Potency is 15.8 µM (active).

For the compound `CC(=O)OCC1=C(C(=O)O)N2C(=O)C(NC(=O)CSc3ccncc3)[C@@H]2SC1` (stereo not given in full), the Potency is 14.1 µM (active).
